Measured values reported in PubChem BioAssay (NCI).
About 83,000 compounds went through this panel and 20% of them were active in at least one assay; those are over-represented in the sample as a whole.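 A percent growth of 40 corresponds to 60% growth inhibition; 0 means no net growth; -100 means all cells died. Active threshold: below 10.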 Activity calls are given as the source filed them.

Each compound was assayed on HCT-15 colon (assay: NCI-60 one-dose screen, 48 h (100 = growth as untreated, 0 = no growth, -100 = all killed)). Conditions: 10 µM unless noted.
In the case of `O=C(COc1ccc(NC(=O)Nc2ccc(Cl)cc2)cc1)N/N=C/c1ccccc1`, the growth is reported as -80.3% (active).
For `COc1cc(/C=C/C(=O)c2ccccc2)ccc1Oc1nc(Nc2ccc(F)cc2)nc(N(C)C)n1`, the growth was -0.132% (active).
`CN(C)CCCNC(=O)c1cc(NC(=O)c2cc(NC(=O)c3ccc(/C=C/c4ccccc4)cc3)cn2C)cn1C` was tested, and the growth was 44.3% (inactive).
`COc1ccc(C(=O)/C=C/c2ccc(Oc3nc(Nc4ccc(F)cc4)nc(N(C)C)n3)c(OC)c2)cc1` was tested, and the growth was 33.8% (inactive).
`CN(C)CCOc1ccc(C(=O)C2[C@H](c3ccc(Cl)cc3)[C@@H](c3ccccc3)NC23C(=O)Nc2ccc(Br)cc23)cc1` (stereo partly drawn) was tested, and the growth was -81.5% (active).
For `COc1ccc(-c2ccc(SCC(=O)NCCc3ccc(S(N)(=O)=O)cc3)nn2)cc1`, the growth was 110% (inactive).
`Cc1nc(Nc2ncc(C(=O)Nc3c(C)cccc3Cl)s2)cc(N2CCN(CCCNC(=O)COc3ccc(C4CCC(=O)NC4=O)cc3)CC2)n1` (stereo not drawn) was tested, and the growth was 68.3% (inactive).
In the case of `C=C1CCC2C3(C)COC(c4ccc(F)cc4)OC3CCC2(C)C1C/C=C1/C(=O)OCC1O` (stereo not drawn), the growth is reported as -42.3% (active).
For `O=c1onc(-c2cc3ccccc3nc2Cl)n1-c1cccc2ccccc12`, the growth was 21.6% (inactive).
In the case of `O=C1NC(=O)/C(=C/c2ccccc2OCc2cc3ccccc3nc2Cl)S1`, the growth is reported as 84% (inactive).
In the case of `O=C(COc1ccc(NC(=O)Nc2ccc(Cl)c(Cl)c2)cc1)N=Nc1c(O)[nH]c2ccc(Br)cc12`, the growth is reported as 27% (inactive).
For `COc1cccc(/C=C/c2nc3ccccc3c(=O)n2CC(=O)Nc2ccc(Cl)cc2)c1`, the growth was 88.3% (inactive).
In the case of `COc1ccc(C(=O)/C=C/c2cccc(Cl)c2)cc1S(N)(=O)=O`, the growth is reported as -89.9% (active).
With `COc1cc(C2CC(c3cc(OC)c(OC)c(OC)c3)=NN2c2ccccc2)ccc1OCc1ccc(C)cc1` (stereo not drawn) the growth was 86.2% (inactive).
`CCOP(=O)(OCCCl)c1nc(-c2ccc(C)cc2)oc1NCc1ccccc1` (stereo not drawn) was tested, and the growth was 57.6% (inactive).
For `Cc1ccccc1[C@H]1C(C(=O)c2ccc(Cl)cc2)C2(N[C@@H]1c1ccccc1)C(=O)Nc1ccccc12` (stereo partly drawn), the growth was -14% (active).
In the case of `Cc1ccccc1[C@H]1C(C(=O)c2ccc(Cl)cc2)C2(N[C@@H]1c1ccccc1)C(=O)Nc1ccc(Br)cc12` (stereo partly drawn), the growth is reported as 7.15% (active).
With `Cc1cc(=O)oc2cc(OCCOc3ccc(/C=C/C(=O)Nc4ccccc4N)cc3)ccc12` the growth was 39.7% (inactive).
`COc1cccc(/C=C/C(=O)c2ccc(OC)c(S(N)(=O)=O)c2)c1` was tested, and the growth was -7.46% (active).
`Cn1cc(NC(=O)c2cc(NC(=O)c3ccc(/C=C/c4ccccc4)cc3)cn2C)cc1C(=O)NCCCN1CCOCC1` was tested, and the growth was 7.6% (active).
With `CN1CCN(Cc2ccc(C(=O)Nc3cccc(C#Cc4cccc5[nH]nc(N)c45)c3)cc2C(F)(F)F)CC1` the growth was -93.9% (active).
For `CCCn1cc(-c2nc(Nc3ccc(C(=O)NCCCCNc4cccc5c4C(=O)N(C4CCC(=O)NC4=O)C5=O)cc3)nc3[nH]ccc23)cn1` (stereo not drawn), the growth was 40.1% (inactive).
For `COc1c(F)ccc(C(=O)Nc2ccc3nc(NC(=O)C4CCCN(S(=O)(=O)c5ccc(C(F)(F)F)cc5)C4)sc3c2)c1F` (stereo not drawn), the growth was 85.7% (inactive).
With `Cn1nc(C(F)(F)F)cc1-c1cc(Cl)c(COc2ccc(Cl)cc2)c(-c2ccc(Cl)c(C(F)(F)F)c2)c1O` the growth was -39.5% (active).
`COc1ccc(C(=O)/C=C/c2ccccc2Br)cc1S(N)(=O)=O` was tested, and the growth was -91.5% (active).
`COc1ccc2c(c1)c(/C=N/Nc1ccc3ccccc3n1)cn2C` was tested, and the growth was -44.8% (active).
With `COc1c(F)ccc(C(=O)Nc2ccc3nc(NC(=O)C4CCCN(S(=O)(=O)c5ccc(Br)c(F)c5)C4)sc3c2)c1F` (stereo not drawn) the growth was 73.6% (inactive).
With `COc1cc(OC)cc(-c2cc3ccc(N(C)C)cc3c(=O)[nH]2)c1` the growth was 18.9% (inactive).
`Clc1cccc(-c2ccc(OCCCN3CCN(c4ccncc4)CC3)cc2)c1` was tested, and the growth was -69.8% (active).
In the case of `CC12CC[C@@H]3[C@]4(C)COC(c5cn[nH]c5-c5ccc(Br)cc5)O[C@@H]4CC[C@@]3(C)[C@@H]1CC(C1=CCOC1=O)O2` (stereo partly drawn), the growth is reported as 42.2% (inactive).
For `CC12CC[C@@H]3[C@]4(C)COC(c5cn[nH]c5-c5cccc(Cl)c5)O[C@@H]4CC[C@@]3(C)[C@@H]1CC(C1=CCOC1=O)O2` (stereo partly drawn), the growth was 35.1% (inactive).
`CCCSc1nc(Nc2ccc(S(N)(=O)=O)cc2)c(C#N)c(-c2ccc(Cl)cc2)n1` was tested, and the growth was 21.7% (inactive).
For `COc1ccc(-c2nc3ccc(C(=O)NN4C(=O)c5ccc([N+](=O)[O-])cc5C4=O)cc3[nH]2)cc1`, the growth was 95.9% (inactive).
